# Screening results from PubChem.
# Hits are enriched below; roughly 0.87% of the tested compounds scored in any of these assays.
# TLR4-MyD88 BLA: inhibitors of human TLR4-MyD88 binding; O00206+Q99836; HeLa CL3-4 TLR4/MyD88 BLA complementation, FRET ratio; inhibition, % at 8.4 µM; 200,000 compounds, 0.18% hits; AID 861; in the data active = inhibition above about 25%;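 note: 0% = vehicle and 100% = reference inhibitor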
# NOD2-RIPK2 inh: inhibitors of human NOD2-RIPK2 interaction. O43353. CHO BLA complementation NOD2-RIPK2, CCF4 ratio. inhibition, % at 4.98 µM. 360,000 compounds, 0.38% hits. AID 624267; in the data active = inhibition above about 21%;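 note: 0% = vehicle only and 100% = reference blocker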
# TLR9-MyD88 block: blocks human TLR9 binding to MyD88 | 340,000 compounds, 0.21% hits | CHO BLA complementation TLR9-MyD88, CCF4 FRET ratio | inhibition, % at 4.98 µM | Q9NR96+Q99836;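 active = inhibition above the mean over all tested compounds plus 3 SD, cut at about 21% in these data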;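 note: 0% = DMSO only wells and 100% = clavulanate BLA inhibitor control wells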
# IDE cell inh: inhibits human insulin-degrading enzyme in HEK cells; P14735; 320,000 compounds, 0.41% hits; inhibition, % at 5.59 µM; FAbetaB cleavage, fluorescence polarization;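 active = percent inhibition above the average of all tested compounds plus 3 SD, set per screening campaign, cut at about 16% in these data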;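 note: IDE supplied by intact live HEK cells; FP after avidin binding of uncleaved biotin substrate so inhibition keeps polarization high; 0% = DMSO wells and 100% = 60 µM reference IDE inhibitor Ii1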
# Target sequence (P14735 whole entry, looked up): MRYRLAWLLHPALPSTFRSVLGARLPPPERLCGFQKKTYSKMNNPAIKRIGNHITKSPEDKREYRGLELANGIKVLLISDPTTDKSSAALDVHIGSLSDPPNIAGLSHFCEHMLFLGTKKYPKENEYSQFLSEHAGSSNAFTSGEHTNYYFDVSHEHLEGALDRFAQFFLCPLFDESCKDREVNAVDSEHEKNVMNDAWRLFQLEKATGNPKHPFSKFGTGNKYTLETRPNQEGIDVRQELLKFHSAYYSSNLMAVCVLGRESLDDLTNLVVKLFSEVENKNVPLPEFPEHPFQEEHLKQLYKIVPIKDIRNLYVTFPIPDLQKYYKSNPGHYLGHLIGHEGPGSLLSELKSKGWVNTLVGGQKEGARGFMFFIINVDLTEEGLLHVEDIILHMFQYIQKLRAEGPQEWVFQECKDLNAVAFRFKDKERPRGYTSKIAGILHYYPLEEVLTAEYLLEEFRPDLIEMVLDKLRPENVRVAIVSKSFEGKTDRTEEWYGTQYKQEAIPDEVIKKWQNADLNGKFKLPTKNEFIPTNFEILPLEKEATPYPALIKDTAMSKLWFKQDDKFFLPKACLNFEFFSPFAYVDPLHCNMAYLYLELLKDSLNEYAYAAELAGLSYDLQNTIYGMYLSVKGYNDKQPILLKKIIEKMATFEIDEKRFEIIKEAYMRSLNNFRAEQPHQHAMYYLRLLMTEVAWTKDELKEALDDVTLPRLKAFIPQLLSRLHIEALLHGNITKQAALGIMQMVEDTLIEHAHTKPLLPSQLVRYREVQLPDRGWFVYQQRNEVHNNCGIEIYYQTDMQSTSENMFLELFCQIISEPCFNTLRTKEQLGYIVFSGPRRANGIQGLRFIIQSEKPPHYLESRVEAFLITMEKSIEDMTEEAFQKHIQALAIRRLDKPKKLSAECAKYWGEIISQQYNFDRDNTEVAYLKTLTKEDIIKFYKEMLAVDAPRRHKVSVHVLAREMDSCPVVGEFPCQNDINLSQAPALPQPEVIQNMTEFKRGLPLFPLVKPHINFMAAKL
# IDE act: activators of human insulin-degrading enzyme in cells; 340,000 compounds, 0.073% hits; activation, % at 5.96 µM; HEK cells, FAbeta-B cleavage, fluorescence polarization; 0% vehicle, 100% cell-free pure enzyme wells; P14735;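 active = activation above the mean of all tested compounds plus 3 SD, set per screening campaign, cut at about 17% in these data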
# IDE cell inh cf: cellular human IDE inhibition, confirmation. shares compounds with IDE cell inh. HEK cells, FAbetaB cleavage, fluorescence polarization. inhibition, % at 5.59 µM. 1,200 compounds, 51% hits. AID 435028;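 active = mean inhibition across triplicate wells above the cutoff set by the earlier primary insulin-degrading enzyme screen, cut at about 16% in these data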;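 note: 0% = DMSO wells and 100% = 60 µM reference IDE inhibitor Ii1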
# HEK cytotox: counter-screen for IDE inhibitors: cytotoxicity in HEK cells | AID 449730 | shares compounds with IDE cell inh | HEK293 cytotoxicity, ATP luminescence | 1,200 compounds, 28% hits | inhibition, % at 5.59 µM; in the data active = inhibition above about 22%;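 note: 0% = vehicle wells and 100% = reference cytotoxic drug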
# The depositor's hits bear a star; x = no result shown.
SMILES,TLR4-MyD88 BLA,NOD2-RIPK2 inh,TLR9-MyD88 block,IDE cell inh,IDE act,IDE cell inh cf,HEK cytotox
CC(c1nccs1)N(C)C(=O)CCc1nnc(-c2ccc(-c3ccccc3)cc2)o1 (configuration not stated),-10,8,-4,25*,-16,4,17
O=C(COc1ccc(S(=O)(=O)N2CCOCC2)cc1)N1CCN(c2ccccc2)CC1,x,-1,2,21*,-11,10,22*
Cc1c(N2C(=O)/C(=C/C3CC=CCC3)SC2=S)c(=O)n(-c2ccccc2)n1C (configuration not stated),x,10,x,3,x,x,x
Cn1cc(/C=C2\SC(=S)N(NC(=O)c3ccccc3)C2=O)c2ccccc21,4,3,2,28*,-54,46*,15
c1ccc2c(c1)ccc1ccccc12,x,-11,-10,8,-13,x,x
CCOC(=O)N1CCN(c2ncnc3c2[nH]c2ccc(F)cc23)CC1,-9,-5,-2,62*,-54,52*,59*
CC(C)(C)C(=O)N1CCN(c2ccnc3cc(Cl)ccc23)CC1,x,-4,1,34*,-23,17*,16
O=C(CSc1nc2[nH]ncc2c(=O)n1-c1ccccc1Cl)N1CCCC1,-13,-11,-13,18*,-10,7,8
COc1ccc(S(=O)(=O)N2CCCCCC2)cc1Br,2,-10,-10,x,10,x,x
CC(=O)Nc1ccc2c3c(cccc13)C(=O)N(c1ccccc1)C2=O,12,1,2,-11,-2,x,x
CC(CC(=O)O)CC(=O)N1CCN(S(=O)(=O)c2cccs2)CC1 (configuration not stated),x,2,-11,20*,-24,12,9
COc1cc(/C=N/N2C(=O)CSC2=S)ccc1O,4,1,-8,26*,-15,44*,4
N#Cc1cccc(S(=O)(=O)N2CCN(c3ccnc4cc(Cl)ccc34)CC2)c1,x,-4,-19,20*,-34,8,17
C#CCOCCOCCOCCNc1nc(N2CCN(C(=O)CCCCCCCCCCNC(=O)[C@@H](CCSC)n3cc(CCO)nn3)CC2)nc(N2CCN(C(=O)CCCCCCCCCCNC(=O)[C@@H]([C@H](C)O)n3cc(C)nn3)CC2)n1,x,-6,2,5,10,x,x
O=C(CC1C(=O)NCCN1Cc1ccc(F)cc1)NCCCn1cccn1 (configuration not stated),8,-2,-1,2,3,x,x
CCOC(=O)C1=C(c2ccccc2)NC(=O)NC1c1cc(Cl)c(O)c(OC)c1 (configuration not stated),10,-3,-11,-2,-5,x,x
COc1ccc(OCCNC(=O)Nc2cc(F)c(F)cc2Cl)cc1,9,3,-3,18*,-9,3,6
O=C(c1ccco1)N1CCN(c2ccnc3cc(Cl)ccc23)CC1,-12,-3,-12,26*,-17,18*,14
O=C(C1CCC1)N1CCN(c2ccnc3cc(Cl)ccc23)CC1,x,-13,-5,21*,-25,18*,14
CCN(CC)c1ccc(/C=C2\CCC(/C=N/NC(=O)c3ccc(=O)n(C)c3)=C2N2CCOCC2)cc1,1,14,12,25*,-20,57*,6
Cc1ccc2[nH]c3c(NCCCN4CCCC4=O)ncnc3c2c1,4,-4,10,18*,-8,6,7
O=C(CN1CCN(Cc2ccccc2Cl)CC1)N/N=C/C=C/c1ccccc1[N+](=O)[O-],0,-3,7,22*,-18,10,12
O=C(Nc1ccc(C(F)(F)F)cc1Cl)c1ccc(Cn2cc(Br)cn2)o1,0,-11,2,17*,-12,11,12
COc1ccccc1CCNC(=O)C(=O)NCCC1CCCCN1S(=O)(=O)c1ccccc1 (configuration not stated),x,0,0,16*,-12,2,21
CCN(CC(=O)NCc1cccs1)C(=O)c1cccc(S(=O)(=O)Nc2ccc(C)cc2)c1,x,-1,5,0,4,x,x
SMILES,TLR4-MyD88 BLA,NOD2-RIPK2 inh,TLR9-MyD88 block,IDE cell inh,IDE act,IDE cell inh cf,HEK cytotox
COc1ccc(-n2cc(C(=O)O)c3ccccc3c2=O)cc1,-4,1,15,-3,5,x,x
CCCCCC(=O)N1C[C@@H](n2cc(C3CC3)nn2)[C@H](O)C[C@@H]1c1ccccc1,x,-5,-5,x,x,x,x
Cc1ccc(S(=O)(=O)N2[C@@H](Cc3ccccc3)CO[C@H]2CC(=O)c2cccs2)cc1,x,-12,x,x,x,x,x
COc1cc(/C=C2\SC(=S)N(NC(=O)c3ccccc3O)C2=O)ccc1O,x,8,6,120*,-114,113*,9
Cc1ccc2c(c1)C1NC(=S)NC(C)(O2)C1C(=O)Nc1ccc(Cl)cc1 (configuration not stated),12,-3,3,17*,-12,9,13
CCN(CC)c1ccc(/C=N/NC(=O)c2cc(C)nc3ccccc23)cc1,x,5,-7,10,-2,x,x
COc1cccc(CC2(CO)CCN(Cc3ccc4cccc(F)c4n3)CC2)c1,-7,-3,6,-2,1,x,x
O=C(c1ccco1)N1CCN(c2ncnc3c2[nH]c2ccc(Br)cc23)CC1,4,-5,0,x,-13,x,x
Cc1cc(F)ccc1NC(=O)c1ccc(NS(=O)(=O)c2cc(C(C)(C)C)ccc2C)cc1,-6,-3,2,-1,-2,x,x
O=C(C1=C[C@H](c2coc3ccccc3c2=O)C[C@H](OCCCCO)O1)N1CCN(Cc2ccc3c(c2)OCO3)CC1,5,3,0,17*,-6,2,17
COc1cc(/C=C(/C#N)C(=O)c2c(C)[nH]c3ccccc23)ccc1OCC#N,x,7,-5,-2,6,x,x
O=C(CSc1nnc(CCCOc2ccc(Cl)cc2Cl)o1)Nc1ccc(C(=O)O)cc1,-9,-4,4,18*,2,6,7
COc1ccc(Cl)cc1NC(=O)CC(=O)Nc1cc(Cl)ccc1OC,x,2,-14,-2,2,x,x
CCOCCCN(C(=O)Cn1nnc(-c2ccc(C)o2)n1)C(C(=O)NCC1CCCO1)c1ccc(F)cc1 (configuration not stated),x,-1,6,3,4,x,x
N#CC1=C(N)NC(=S)C(C(N)=O)C1c1ccccc1F (configuration not stated),x,-11,1,27*,-8,11,6
Cc1ccc(S(=O)(=O)N2CCOCC2)cc1NC(=O)COC(=O)CNC(=O)c1ccc(Oc2ccccc2)cc1,13,-1,-1,17*,-12,6,13
CC1(C(=O)NS(=O)(=O)c2ccccc2Cl)CCN1C(=O)c1ccccc1 (configuration not stated),x,5,x,x,x,x,x
CSc1nnc(NC(=O)c2nc(S(=O)(=O)Cc3ccccc3)ncc2Cl)s1,x,6,-6,5,6,x,x
COc1cc(N2CCCC2)c(OC)cc1/C=C1/NC(=S)NC1=O,13,1,4,118*,-120,150*,11
CC(/C=C1\SC(=S)N(NC(=O)c2cccc(O)c2)C1=O)=C\c1ccccc1,11,2,11,-1,1,x,x
CC(=O)Nc1ccc(C2=CC(=O)CC(C)(C)C2)cc1,x,-9,-12,7,4,x,x
COc1ccccc1C/C(N)=N/OC(=O)COc1ccc(C)cc1,x,1,5,3,2,x,x
COC(=O)[C@]12CCCCC=C1N(Cc1ccc3c(c1)OCO3)C(=O)[C@H](CC(=O)N1CCCCC1)C2,x,-14,x,x,x,x,x
